Assay results taken from ChEMBL document CHEMBL2218924, “A broad activity screen in support of a chemogenomic map for kinase signalling research and drug discovery” (Biochem J, 2013).

Target: PAS domain-containing serine/threonine-protein kinase (Homo sapiens) (UniProt Q96RG2)
Details: at 1 µM

Chain of PAS domain-containing serine/threonine-protein kinase (Homo sapiens) (Q96RG2 whole entry, the tested form may be a part): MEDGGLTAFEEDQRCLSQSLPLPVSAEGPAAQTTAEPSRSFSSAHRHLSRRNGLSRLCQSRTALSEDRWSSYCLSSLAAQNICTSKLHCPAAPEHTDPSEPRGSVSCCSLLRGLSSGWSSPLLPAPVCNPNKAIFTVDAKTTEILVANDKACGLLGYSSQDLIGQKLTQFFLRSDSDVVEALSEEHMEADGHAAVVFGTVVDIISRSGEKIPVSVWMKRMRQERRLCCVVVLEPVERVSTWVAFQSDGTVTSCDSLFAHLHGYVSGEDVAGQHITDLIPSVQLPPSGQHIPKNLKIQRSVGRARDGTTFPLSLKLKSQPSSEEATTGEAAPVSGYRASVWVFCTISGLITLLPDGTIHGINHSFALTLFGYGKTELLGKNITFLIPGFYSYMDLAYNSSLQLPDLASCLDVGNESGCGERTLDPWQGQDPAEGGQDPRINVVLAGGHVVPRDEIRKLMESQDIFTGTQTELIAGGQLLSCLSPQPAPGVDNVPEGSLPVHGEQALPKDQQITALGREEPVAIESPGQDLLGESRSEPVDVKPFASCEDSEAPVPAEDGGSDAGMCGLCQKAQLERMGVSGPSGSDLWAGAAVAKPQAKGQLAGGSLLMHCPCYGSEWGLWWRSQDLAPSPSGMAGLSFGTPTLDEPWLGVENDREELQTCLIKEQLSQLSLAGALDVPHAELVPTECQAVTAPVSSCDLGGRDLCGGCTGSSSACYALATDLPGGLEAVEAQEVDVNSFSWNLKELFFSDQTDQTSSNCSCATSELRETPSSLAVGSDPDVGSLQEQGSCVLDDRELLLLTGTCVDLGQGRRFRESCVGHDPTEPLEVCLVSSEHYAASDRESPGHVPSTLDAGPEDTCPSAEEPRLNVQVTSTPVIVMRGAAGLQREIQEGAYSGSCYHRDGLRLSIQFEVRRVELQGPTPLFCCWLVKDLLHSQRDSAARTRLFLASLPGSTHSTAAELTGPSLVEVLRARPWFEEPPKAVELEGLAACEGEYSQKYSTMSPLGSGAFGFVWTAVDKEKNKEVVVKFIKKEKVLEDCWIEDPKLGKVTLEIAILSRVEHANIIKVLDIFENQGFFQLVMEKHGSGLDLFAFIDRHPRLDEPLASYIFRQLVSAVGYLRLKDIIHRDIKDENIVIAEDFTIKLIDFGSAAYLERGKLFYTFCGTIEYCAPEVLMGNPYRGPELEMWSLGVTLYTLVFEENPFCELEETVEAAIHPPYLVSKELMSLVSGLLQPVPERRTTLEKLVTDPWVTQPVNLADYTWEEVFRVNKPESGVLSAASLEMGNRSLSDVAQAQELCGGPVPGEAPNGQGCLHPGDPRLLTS

Row | Compound | residual activity [%]
1 | N#C/C(=C\c1ccc(O)c(O)c1)C(=O)NCc1ccccc1 | 100
2 | CC(=O)c1ccc(N2CCOCC2)cc1O | 127
3 | Nc1ccc2ncnc(NCCc3ccc(Oc4ccccc4)cc3)c2c1 | 107
4 | O=C1NC(=O)C(c2c[nH]c3ccccc23)=C1c1c[nH]c2ccccc12 | 81
5 | CN([C@@H](Cc1ccc(OS(=O)(=O)c2cccc3cnccc23)cc1)C(=O)N1CCN(c2ccccc2)CC1)S(=O)(=O)c1cccc2cnccc12 | 79
6 | CCOc1cc2ncnc(Nc3cccc(Br)c3)c2cc1OCC | 79
7 | O=C1Nc2ccccc2/C1=C1/Nc2ccccc2/C1=N\OCCC(O)CO (centres undefined) | 140
8 | Cn1sc(=O)n(Cc2ccccc2)c1=O | 100
9 | NC(=O)Nc1sc(-c2ccc(F)cc2)cc1C(N)=O | 107
10 | CSc1nc(-c2ccc(F)cc2)c(-c2ccnc(NC(C)c3ccccc3)c2)[nH]1 (centres undefined) | 95
11 | Cn1c2ccccc2c2c3c(c4c5ccccc5n(CCC#N)c4c21)CNC3=O | 93
12 | O=C(NC(NC(=S)Nc1ccc(F)c([N+](=O)[O-])c1)C(Cl)(Cl)Cl)C(c1ccccc1)c1ccccc1 (centres undefined) | 103
13 | Cc1cc(Nc2nc(-c3ccccc3)nc3ccccc23)n[nH]1 | 108
14 | CNc1cc2c(Nc3cccc(Br)c3)ncnc2cn1 | 128
15 | Cc1nc2cc3nc(-c4cccs4)cnc3cc2n1C | 98
16 | Oc1ccc(Nc2nc(-c3ccc(Cl)cc3)cs2)cc1 | 147
17 | COc1ccc(CNc2nc(N(CCO)CCO)nc3c2ncn3C(C)C)cc1 | 117
18 | C[C@@H](N)[C@H]1CC[C@H](C(=O)Nc2ccncc2)CC1 | 82
19 | O=c1cc(N2CCOCC2)oc2c(-c3ccccc3)cccc12 | 125
20 | O=C1C(Cl)=C(N2C(=O)CCC2=O)C(=O)c2ccccc21 | 100

Row | Compound | residual activity [%]
21 | COc1cc2ncnc(Nc3ccc(Oc4ccccc4)cc3)c2cc1OC | 98
22 | O=c1cc(N2CCOCC2)oc2c1ccc1ccccc12 | 141
23 | N#Cc1cnc2cnc(NCc3cccnc3)cc2c1Nc1ccc(F)c(Cl)c1 | 80
24 | COc1cc2ncnc(Nc3ccc(O)c(Br)c3)c2cc1OC | 73
25 | O=C1NC(=O)/C(=C\c2ccc3nccnc3c2)S1 | 87
26 | CCCC(=O)Oc1ccc2[nH]c(C(=O)c3cc4ccccc4[nH]3)cc2c1 | 122
27 | CN(C)CCCn1cc(C2=C(c3c[nH]c4ccccc34)C(=O)NC2=O)c2ccccc21 | 74
28 | Cn1cnc2cc3c(Nc4cccc(Br)c4)ncnc3cc21 | 82
29 | CC(C)n1cnc2/c(=N/c3cccc(Cl)c3)nc(NCCO)[nH]c21 | 113
30 | CN(C)c1ccc(/C=C2\C(=O)Nc3ccccc32)cc1 | 86
31 | O=c1c(-c2ccc(F)cc2)c(-c2ccncc2)[nH]n1-c1ccc(Cl)cc1 | 135
32 | CC(C)N(CCC(=O)c1ccc2ccccc2c1)Cc1ccccc1 | 126
33 | Nc1n[nH]c2nnc(-c3c(-c4ccccc4)nn4ccccc34)cc12 | 104
34 | CC(C)n1cnc2c(NCc3ccccc3)nc(NCCCO)nc21 | 131
35 | N#CC(C#N)=C(N)/C(C#N)=C/c1ccc(O)cc1 | 99
36 | Cc1ccc(NC2=CC(=O)c3sc(C)nc3C2=O)cc1 | 81
37 | Nc1nc(Nc2ccc(S(N)(=O)=O)cc2)nn1C(=S)Nc1c(F)cccc1F | 108
38 | CC#CC(=O)Nc1cc2c(Nc3ccc(F)c(Cl)c3)ncnc2cn1 | 101
39 | O=C1Nc2cc(Br)ccc2/C1=C1/Nc2ccccc2/C1=N\O | 94
